Holding throughout (experiment): PBM binding z-score (relative to random genomic background probes); higher = stronger binding; sequences stand for … in GC…GCGATTGACAGCGTAGAATGAAGG
In experiment [1] the test system is FXR:RXRa (NR concentration 270 nM, RXRa partner concentration 90 nM). In outline: (§1)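 Custom Agilent 4×180K protein-binding microarrays carried double-stranded probes. Their 34-nt variable regions held direct-repeat seeds, single-nucleotide variants, half-site ablations and random human genomic background sequences. Arrays were incubated 1 h with ligand-free nuclear receptor dimers in PBS pH 7.4, 2% milk, 0.02% Triton X-100, 1 mM DTT, 0.2 mg/mL BSA and 0.4 mg/ml salmon testes DNA. Antibodies against each partner (one per run) detected binding, and scanned fluorescence was regression-normalized. Binding z-scores use random background probes as reference.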

Experiment [2] concerns LXRa:RXRa (NR concentration 270 nM, RXRa partner concentration 90 nM). The method, boiled down:
as §1

In experiment [3] the test system is LXRa homodimer (NR concentration 270 nM). The method, boiled down: as §1
The subject of experiment [4] is LXRb:RXRa (NR concentration 270 nM, RXRa partner concentration 90 nM). In outline: as §1
For experiment [5], the system named is LXRb homodimer (NR concentration 270 nM). In outline:
as §1

The subject of experiment [6] is PPARa:RXRa (NR concentration 270 nM, RXRa partner concentration 90 nM). The method, boiled down:
as §1

Experiment [7] relates to PPARg:RXRa (NR concentration 180 nM, RXRa partner concentration 90 nM). The method, boiled down:
as §1

The test system of experiment [8] is PPARg:RXRa 270nM:90nM, anti-RXR (NR concentration 270 nM, RXRa partner concentration 90 nM). In outline:
as §1

Experiment [9] concerns PPARg:RXRa 30nM:10nM, anti-RXR (NR concentration 30 nM, RXRa partner concentration 10 nM). The method, boiled down: as §1
Experiment [10] concerns PPARg:RXRa 90nM:30nM, anti-RXR (NR concentration 90 nM, RXRa partner concentration 30 nM). In outline:
as §1

The subject of experiment [11] is PPARg:RXRa DBDmut IVT, anti-RXR (DBD mutation: RXRa K156A/R161A, NR concentration 270 nM, RXRa partner concentration 90 nM). In outline:
as §1

The subject of experiment [12] is PPARg:RXRa IVT, anti-PPARg (NR concentration 270 nM, RXRa partner concentration 90 nM). In outline: as §1
For experiment [13], the system named is PPARg DBDmut:RXRa IVT, anti-PPARg (DBD mutation: PPARg1 K132A/R137A, NR concentration 270 nM, RXRa partner concentration 90 nM). The method, boiled down:
as §1

Experiment [14] relates to PPARg DBDmut IVT, anti-PPARg (DBD mutation: PPARg1 K132A/R137A, NR concentration 270 nM). The method, boiled down: as §1
Experiment [15] concerns PPARg homodimer (NR concentration 180 nM). In outline:
as §1

Experiment [16] relates to PXR:RXRa (NR concentration 270 nM, RXRa partner concentration 90 nM). The method, boiled down:
as §1

The test system of experiment [17] is PXR homodimer (NR concentration 270 nM). The method, boiled down: as §1
Experiment [18] has as its system RARa:RXR (NR concentration 270 nM, RXRa partner concentration 90 nM). In outline:
as §1

Experiment [19] deals with RARa homodimer (NR concentration 270 nM). In outline: as §1
Experiment [20] deals with RARb:RXRa (NR concentration 270 nM, RXRa partner concentration 90 nM). In outline:
as §1

As for ATCTCTAGGTCAGACTCAGTTCAGTGAAGAACGC, the PBM binding z-score in experiment [1] was 2.16; in experiment [2] it was 3.65; in experiment [3] it was 3.15; in experiment [4], 2.13; in experiment [5], 2; in experiment [6], 2.7. Also, the PBM binding z-score was found to be 3.02 in experiment [7]; 2.96 in experiment [8]; 0.87 in experiment [9]; 2.1 in [10]; 5.06 in experiment [11]; 5.22 in experiment [12]. Also, the PBM binding z-score in [13] came to 1.01; in experiment [14], 1.61; in experiment [15], 2.14; in experiment [16], 4.07; in [17] it was 1.69; in experiment [18] it was 2.07. The PBM binding z-score is 1.03 in [19] and 3.51 in experiment [20].

Consider ACTAGCAGGCCAAGTTTGGTTCACTCAAACAAAG, for which the PBM binding z-score in [1] is -0.324; in experiment [2], -0.317; in [3] it was -0.342; in experiment [4], -0.0394; in [5], -0.539; in experiment [6], 0.158. The PBM binding z-score in experiment [7] was -0.322; in [8] it was -0.162; in [9], -0.424; in experiment [10] it was -0.301; in experiment [11], 0.651; in experiment [12], 0.311. Also, the PBM binding z-score was 0.0208 in [13]; -0.415 in [14]; -0.521 in experiment [15]; 0.287 in [16]; 0.256 in experiment [17]; 0.113 in experiment [18]. For the same sequence, the PBM binding z-score is -0.755 in experiment [19] and 0.54 in [20].

As to CGTCAAAGTTCCACTAAGGTAACGTAAAGCACGC, the PBM binding z-score is 0.0989 in [1]; -0.0438 in [2]; -0.0633 in experiment [3]; 0.0124 in [4]; 0.0274 in [5]; 0.268 in experiment [6]. Besides, the PBM binding z-score was 0.459 in experiment [7]; 0.573 in [8]; -0.0574 in [9]; 0.281 in experiment [10]; 0.458 in experiment [11]; 0.925 in experiment [12]. Further, the PBM binding z-score in experiment [13] was -0.504; in experiment [14], 0.445; in [15] it was 0.404; in experiment [16] it was 0.17; in [17] it was 0.428; in experiment [18], 2.22. For the same sequence, the PBM binding z-score in experiment [19] came to 0.139; in experiment [20], 0.704.

For GGTACGAGGGCATTCGAGTTGATAGCATGGCGAT, the PBM binding z-score was 1.45 in [1]; 1.69 in [2]; -0.269 in experiment [3]; 0.123 in experiment [4]; -0.742 in experiment [5]; 0.926 in [6]. Also, the PBM binding z-score in experiment [7] is 0.726; in experiment [8] it was 0.262; in experiment [9] it was -0.638; in [10], 0.0723; in [11] it was 1.41; in experiment [12], 1.41. Moreover, the PBM binding z-score was -0.377 in [13]; -0.67 in experiment [14]; -0.0678 in experiment [15]; 3.64 in [16]; 1.73 in experiment [17]; 0.568 in experiment [18]. In addition, the PBM binding z-score in experiment [19] was -0.0392; in experiment [20] it was 1.95.

Turning to ATCGAAAGGTCGATGTGAGTATAGAGAAAGGGAA, the PBM binding z-score in [1] was 3.06; in experiment [2], 2.82; in [3] it was -0.178; in experiment [4], 2; in [5], 0.549; in experiment [6], 3.35. The PBM binding z-score in experiment [7] is 1.66; in experiment [8] it was 1.77; in experiment [9], 1.02; in [10] it was 1.33; in experiment [11], 0.226; in experiment [12], 1.15. Moreover, the PBM binding z-score in experiment [13] came to 1.83; in experiment [14], 0.629; in [15], 0.753; in experiment [16], 1.77; in experiment [17], 0.123; in [18] it was 2.36. Further, the figures for the PBM binding z-score in [19] and in experiment [20] were 0.145 and 3.26, respectively.

With CAAACTAGCTCAAGGTCAAAGTCGGTTTGTGCCA, the PBM binding z-score was determined as 4.51 in [1]; 5.18 in experiment [2]; 5.93 in experiment [3]; 4.13 in [4]; 1.45 in experiment [5]; 4.17 in [6]. The PBM binding z-score in experiment [7] was found to be 1.21; in experiment [8] it was 2.95; in experiment [9], 0.947; in experiment [10], 2.05; in experiment [11], 1.26; in [12], 1.78. For the same sequence, the PBM binding z-score in experiment [13] is -0.371; in experiment [14], -0.234; in experiment [15], 2.07; in [16], 4.39; in experiment [17], 2.66; in experiment [18], 4.08. The PBM binding z-score in experiment [19] was determined as 0.525; in [20], 3.88.

With ATATGTAGCTTAGCTGGGGTCATTCAGACTAGGC, the PBM binding z-score in experiment [1] was determined as 3.34; in [2], 3.44; in [3] it was 1.49; in experiment [4] it was 4.21; in [5], 0.639; in [6], 4.15. Besides, the PBM binding z-score in experiment [7] was determined as 1.15; in experiment [8], 2.3; in experiment [9] it was 0.587; in experiment [10], 1.59; in [11], 0.33; in [12] it was 0.991. Further, the PBM binding z-score stood at 0.947 in experiment [13]; 0.695 in experiment [14]; 1.04 in experiment [15]; 5.29 in experiment [16]; 1.48 in experiment [17]; 4.92 in [18]. Also, the PBM binding z-score in [19] amounted to 0.298; in experiment [20] it was 2.4.

These data come from the supplement of paper PMC6555819.
